# KinaseGlo FLuc: Counterscreen for Luciferase (Kinase-Glo TM) Inhibition. Luciferin 4-monooxygenase (Photuris pensylvanica), Q27757. 200,000 compounds, 0.28% hits. Kinase-Glo luciferase, ATP luminescence, 8 min. Potency, µM (doses to about 38.3 µM), for the others: top-dose activity change, negative = inhibition, hits mostly inhibitors; also: % is scaled to controls: 0 for no effect and ±100 for the full control effect; nearly all actives have a fitted effect of over 60% in size
#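 Inhibition of Kinase-Glo luciferase light generation was assessed at 10 uM ATP in pH 7.2 imidazole buffer, with luminescence measured after eight minutes at ambient temperature.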
# NPC1 prom act: qHTS Assay for NPC1 Promoter Activators | Huh7 NPC1 promoter luciferase reporter, 24 h | Potency, µM (highest dose often 9.22 µM), inactives show at the top dose activation, most hits filed as activators | 320,000 compounds, 2.4% hits | AID 485313, 2010; also: % of control where 0% means no effect; nearly all actives have a fitted effect of over 60% in size
#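 Huh7 cells stably carrying NPC1 promoter–luciferase, plated in Opti-MEM with 10% FBS for 2 h, were exposed to compound in DMSO for 24 h at 37 °C; luciferase reagent was added for 10 min and luminescence read.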
# SMN2 splice enh: qHTS Assay for Enhancers of SMN2 Splice Variant Expression; HEK293 SMN2-luciferase splicing reporter, luminescence, 30-36 h; Potency, µM (series often up to 46.1 µM), for the others: at the highest dose activity change, positive = activation, hits mostly activators; 210,000 compounds, 2.8% hits; AID 1458, 2008; also: % of control where 0% means no effect; nearly all actives have a fitted effect of over 55% in size
#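 HEK293 cells carry an SMN2 […]–luciferase reporter in which exon 7 inclusion puts luciferase in frame. Cells were plated 10-12 h before compound addition, then incubated 30-36 h at 37C. ONE-Glo luminescence was read; sodium butyrate at 4.5 mM final served as control.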
# ELG1 genotoxic: qHTS screen for small molecules that induce genotoxicity in human embryonic kidney (HEK293T) cells expressing luciferase-tagged ELG1; HEK293T ELG1-luciferase reporter, luminescence, 16 h; Potency, µM (top dose mostly 46 µM), without a hit: at the top dose activity change, positive = activation, usual class: activators; 330,000 compounds, 1.3% hits; also: % of control where 0% means no effect; nearly all actives have a fitted effect of over 60% in size
#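 Genotoxic stress is detected as increased luminescence from luciferase-tagged ELG1 in HEK293T cells, measured with ONE-Glo after a 16 hr treatment at 37 °C.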
# Rab9 promoter act: qHTS Assay for Rab9 Promoter Activators; Huh7 Rab9 promoter-luciferase reporter, luminescence, 24 h; Potency, µM (titrated, usually from 9.22 µM), for inactives: at the top dose activation, negative = inhibition, actives largely listed as activators; 320,000 compounds, 2.8% hits; also: % of control where 0% means no effect; nearly all actives have a fitted effect of over 60% in size
#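 Luminescence read-out: Huh7 cells stably expressing Rab9-luciferase, treated 24 h with compound at 37 °C, then lysed with luciferase reagent for 10 min at ambient before reading.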
# FLuc modulator: qHTS profiling assay for firefly luciferase inhibitor/activator using purifed enzyme and Km concentrations of substrates (counterscreen for miR-21 project) | purified FLuc, Km substrates, luminescence inhibition | AID 588342, 2011 | 360,000 compounds, 6.9% hits | Potency, µM (highest dose often 57.5 µM), for the others: at the highest dose activity change, negative = inhibition, most hits filed as inhibitors | Luciferin 4-monooxygenase (Photinus pyralis), P08659;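 also: plate controls were vehicle for no effect and reference inhibitor for full effect; nearly all actives have a fitted effect of over 55% in size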
# Target sequence (P08659 whole entry, looked up): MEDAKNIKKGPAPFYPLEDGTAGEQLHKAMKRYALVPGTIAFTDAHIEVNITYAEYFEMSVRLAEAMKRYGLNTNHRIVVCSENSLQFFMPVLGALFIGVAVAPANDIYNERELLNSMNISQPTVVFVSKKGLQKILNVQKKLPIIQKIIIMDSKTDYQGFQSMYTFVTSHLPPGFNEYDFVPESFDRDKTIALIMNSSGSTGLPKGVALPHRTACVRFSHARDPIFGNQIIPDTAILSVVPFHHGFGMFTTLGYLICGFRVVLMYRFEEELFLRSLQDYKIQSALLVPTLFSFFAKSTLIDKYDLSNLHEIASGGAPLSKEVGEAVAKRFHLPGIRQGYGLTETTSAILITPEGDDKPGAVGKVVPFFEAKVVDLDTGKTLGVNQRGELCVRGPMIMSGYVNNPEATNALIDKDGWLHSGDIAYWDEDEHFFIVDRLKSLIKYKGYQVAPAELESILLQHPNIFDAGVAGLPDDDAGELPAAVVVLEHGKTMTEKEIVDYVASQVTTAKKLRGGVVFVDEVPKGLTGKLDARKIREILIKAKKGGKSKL
#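 Purified P. pyralis luciferase (10nM final) with 10uM D-luciferin and 10uM ATP (Km levels) in 50mM Tris acetate pH 7.5, 10mM Mg acetate, 0.01% Tween-20, 0.05% BSA; qHTS 6-point titration, ~60 µM downward; luminescence read.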
# Active calls of the source: *; ? = inconclusive; . = no result shown; [ ] = remark or other dose. An excerpt weighted towards active compounds, which were near 7.5% of everything screened. Calls follow the shape of the dose curve; as a rule, active = well fitted curve in the direction sought with a large enough effect; inconclusive = small, poorly fitted or top-dose-only effect, or another doubt; inactive = no such curve, though single readings can be large; an effect the other way counts as inactive or inconclusive. Potency is read from the fitted curve at half-maximal effect.
SMILES,KinaseGlo FLuc,NPC1 prom act,SMN2 splice enh,ELG1 genotoxic,Rab9 promoter act,FLuc modulator
C=CCSC1=N/C(=C\c2ccc(C(=O)O)cc2)C(=O)S1,-1.5%,0.4%,16.9%,1.3%,0.0%,10.7µM*
COc1cc(-c2nnc(NC(=O)c3ccco3)o2)cc(OC)c1OC,.,-0.8%,.,5.0%,-4.9%,-2.9%
NC(=O)CSc1n[nH]c(=O)n1CCc1ccccc1,.,-3.3%,.,-0.3%,8.5%,1.2%
COc1ccc2cc(-c3nnc(Nc4ccccc4)s3)c(=O)oc2c1,.,.,.,.,.,2.3%
CCOC(=O)c1[nH]c2ccccc2c1NC(=O)c1c(F)cccc1F,.,.,4.9%,.,.,-3.4%
CN(C(=O)CN1C(=O)/C(=C/c2ccc(F)cc2)SC1=S)C1CCS(=O)(=O)C1 (stereo not drawn),.,-1.8%,.,-0.1%[9.26 µM],-3.9%,?
CC1(C)CNc2cc([N+](=O)[O-])ccc2S1,0.8%,?,13.5%,?,?,26.9µM*
O=C(CSc1nc2ccccc2[nH]1)Nc1ccc(F)cc1,1.3%,-0.7%,-10.6%,-0.3%,-7.0%,-12.5%
O=C(/C=C/c1ccccc1)Nc1ccc(Cl)cn1,1.4%,?,12.6µM*,?,?,2.69µM*
Cc1cc(C)cc(-n2ccn(CC(=O)Nc3ccccc3F)c(=O)c2=O)c1,.,.,.,.,.,-0.7%
N/C(=N\OC(=O)c1cccc2ccccc12)c1cccnc1,-5.4%,20.4%,.,?,27.8%,12µM*
O=C(Nc1ccccc1O)c1ccc(NC(=O)C2CC2)cc1,.,3.55µM*,.,20.6µM*,2.82µM*,12µM*
Cc1ccc(NC(=O)c2ccc(OC(=S)N3CCOCC3)cc2)cc1,-1.2%,?,2.1%,?,2µM*,-12.5%
Cc1cc(/C=C(/C#N)c2cccc(F)c2)c(C)n1-c1cccnc1,-3.2%,?,11.2µM*,5.17µM*,?,8.49µM*
COc1cccc(N=Nc2ccc3ccccc3c2O)c1,.,?,.,?,3.98µM*,0.338µM*
CCc1ccc2oc(-c3ccc(C)c(NC(=O)c4ccc(C#N)cc4F)c3)nc2c1,.,.,-10.2%,.,.,16.9µM*
COC(=O)Cc1ccc(NC(=S)Nc2ccccn2)cc1,1.8%,14.4%,.,3.3%,?,21.3µM*
S=c1[nH]c(-c2ccccc2)cn1/N=C/c1ccc(Br)cc1,-1.4%,15.5%,.,-8.6%,?,?
CC(=O)Nc1ccc(S(=O)(=O)N(Cc2ccccc2)Cc2ccccc2)cc1,.,.,-23.0%,.,.,?
Cc1nc(NC(=O)/C=C/c2ccccc2)sc1C(=O)N1CCCCC1,-1.8%,1.5%,1.1%,-2.9%,-4.8%,?
c1ccc2cc(C3=NCCN3)ncc2c1,-0.9%,.,.,.,.,.
COc1ccccc1NC(=O)/C=C\c1ccco1,.,?,.,15.2%,?,23.9µM*
CN(Cc1ccccc1)C(=O)c1cccc(NC(=O)c2nsc3ccccc23)c1,.,.,.,.,.,9.53µM*
Cc1ccc2[nH]c(-c3ccccc3)cc(=O)c2c1,4.8%,?,11.2µM*,?,?,1.69µM*
O=C(O)c1cc(-c2ccc(-c3ccccc3)cc2)nc2cc3ccccc3cc12,-4.4%[7.66 µM],.,-1.3%[9.22 µM],.,.,.
SMILES,KinaseGlo FLuc,NPC1 prom act,SMN2 splice enh,ELG1 genotoxic,Rab9 promoter act,FLuc modulator
O=S(=O)(c1ccccc1)N1c2cc(Cl)ccc2Oc2nc3ccccc3nc21,2.2%,7.0%,?,5.1%,16.9%,13.5µM*
CCOc1ccc(-c2cc3c(=O)n(CC(=O)Nc4cc(F)ccc4C)ccn3n2)cc1,.,.,.,.,.,-3.2%
Nc1cccc2c1C(=O)N(C(=O)c1ccco1)C2=O,.,-5.7%,.,-0.1%,0.9%,-11.2%
CCOC(=O)c1sc(NC(=O)CN2CC(C)OC(C)C2)nc1C (stereo not drawn),.,2.3%,.,1.5%,-2.1%,-3.6%
Cc1ccc(Nc2nc(-c3ccc(C)cc3)c(CC(=O)O)s2)cc1,-0.3%,1.7%,-7.7%,3.9%,-0.6%,?
CN(C)C(CNC(C(=O)Nc1ccc(F)cc1)c1ccccc1)c1ccccc1 (stereo not drawn),.,-5.4%,.,6.2%,1.1%,1.8%
O=C(CCCOc1ccccc1)N1CCc2ccccc2C1,0.1%,29.2%,12.6µM*,20.6µM*,23.3%,23.9µM*
CC(C)c1ccc(Nc2nc3c(S(=O)(=O)c4ccc(Br)cc4)nnn3c3ccsc23)cc1,.,.,.,.,.,-1.4%
Cc1ccc(NC(=O)COc2ccccc2C=O)cc1Cl,1.2%,2µM*,.,?,2.51µM*,0.849µM*
Cc1cccc(N2CN(S(=O)(=O)c3cccc([N+](=O)[O-])c3)c3nc4ccccc4nc32)c1,.,.,.,-0.8%,.,.
COc1ccc(C(=O)c2ccccc2)c(O)c1,3.0%,1.8%,-18.4%,?,-3.4%,?
COc1ccc(C(=O)COC(=O)c2cc(=O)[nH]c3ccccc23)c(OC)c1,.,3.16µM*,.,?,2.24µM*,?
CC(=O)c1ccc(NC(=O)NNS(=O)(=O)c2ccc([N+](=O)[O-])cc2)cc1,.,0.3%,.,1.1%,11.0%,4.4%
CCSc1nc(N)nc(-c2cccs2)c1C#N,-1.3%,25.7%,?,20.6µM*,23.3%,?
Cc1csc2c(N3CCN(C(=O)Nc4ccc(OC(F)(F)F)cc4)CC3)ncnc12,.,-0.8%,.,-9.7%,0.6%,-19.9%
O=C1C=C(Nc2ccc(Cl)cc2)CC(c2ccc(Cl)cc2)C1 (stereo not drawn),2.6%,-2.9%,-13.1%,8.6%,0.5%,10.7µM*
Cc1cc(NC(=O)c2ccc(Br)o2)ccc1NC(=O)c1ccco1,.,9.5%,.,?,17.4%,?
O=C(Nc1ccncc1)Nc1ccncc1,1.0%,-7.8%,-2.2%,6.8%,-13.1%,0.3%
S=C(Nc1cccc2ccccc12)NC1CCCCC1,-1.2%,18.6%,?,?,?,19µM*
Cc1cc(OCC(=O)Nc2ccncc2)cc(C)c1Br,-5.7%,0.4%,-6.0%,-7.2%,0.1%,-2.5%
O=C(Cc1ccc(Br)cc1)N/N=C/c1ccc(-c2cccc(C(=O)O)c2)o1,.,2.2%,.,1.7%,1.4%,?
